Only a selection was taken, and hits are over-represented in it overall.
ERK EGF inh – blocks ERK signaling stimulated by EGF. HEK293-V1b, EGF-stimulated phospho-ERK AlphaScreen. Potency, µM (series often up to 11.5 µM), inactives show at the top dose activity change, negative = inhibition, hits mostly inhibitors. 130,000 compounds, 0.41% hits. AID 1454; active = well fitted inhibition curve with a large enough effect;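 also: plate controls were stimulated vehicle wells for no effect and unstimulated vehicle basal for full effect; nearly all actives have a fitted effect of over 55% in size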
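Concentration-response of compounds against EGF-driven ERK phosphorylation in V1b-expressing HEK293 cells; 30 min preincubation, 5 min EGF, AlphaScreen detection; Normalized to DMSO basal and 25 nM EGF.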
An asterisk follows results filed as active; [ ] = remark or other dose. Potency is read from the fitted curve at half-maximal effect.

SMILES	ERK EGF inh
O=C(Nc1c2c(nc3ccccc13)CCCC2)c1ccccc1Cl	4%
O=[N+]([O-])c1ccccc1/C=N\N1CCN(c2ccccc2)CC1	22µM*
Cc1cc(C)n(CCNC(=O)CCc2nnc(CCc3ccccc3)o2)n1	-11%
COC(CNC(=O)c1cccnc1)OC	1%
COc1cc(OC)c2c(-c3ccccc3)cc(=O)oc2c1C(CCN1CCCC(C)C1)c1ccc2c(c1)OCO2 (centres undefined)	-13%[57.5 µM]
CCO[C@@H]1OC(C(=O)N2CCN(Cc3ccc4c(c3)OCO4)CC2)=C[C@H](C2CCCCC2)[C@H]1CCCO	-9%[57.5 µM]
Cc1cc(C(=O)Nc2cccc([N+](=O)[O-])c2)c(C)o1	7%
Cc1ccc(CNC(=O)c2nn(C)c(C)c2[N+](=O)[O-])cc1	8%
Cc1cc(O)c(C(C)C)cc1NC(=O)c1ccccc1Cl	-3%
C[C@@H]1C[C@](C)(C(=O)c2ccc3ccccc3c2)C=C1c1ccc2ccccc2c1	0%
Cc1cccc(CNc2ccnc(-c3cccc(NS(C)(=O)=O)c3)n2)c1	34%
COc1ccc(N2CCC(CNC(=S)Nc3cc(C)cc(C)c3)C2)cc1 (centres undefined)	14µM*
S=C(Nc1ccc(Br)cc1)N1CCn2cccc2C1c1cccnc1 (centres undefined)	-1%
CCOc1ccc(C(=O)c2cc([N+](=O)[O-])ccc2N2CCOCC2)cc1	-1%
COc1ccc(-c2cn[nH]c2-c2ccc(OCc3ccccc3)cc2O)cc1OC	22µM*
c1cncc(CNc2ncnc3sc4c(c23)CCC4)c1	-14%[57.5 µM]
O=C(O)c1ccc(COc2ccccc2/C=C2\NC(=O)N(Cc3ccccc3)C2=O)cc1	-4%
CN(Cc1ccccc1)c1ccc(C(CC(N)=O)NC(=O)Cc2ccc(Br)cc2)cc1[N+](=O)[O-] (centres undefined)	32µM*
CN(Cc1nc(-c2cnccn2)no1)C1CC(C)(C)NC(C)(C)C1	-6%
CCc1ccc(NC(=O)CSCCN2C(=O)c3ccccc3C2=O)cc1	-12%
Cc1cc(/C=C2\SC(=S)N(C)C2=O)c(C)n1-c1cccc(O)c1	28µM*
O=c1cc(CSc2ccccc2)nc(-c2ccccc2)[nH]1	-6%
CC1=C/C(=N\Nc2ccccc2[N+](=O)[O-])CC(C)(C)C1	13µM*
CCc1cccc(C)c1NC(=S)NCC1CCN(c2ccc(OC)cc2)C1 (centres undefined)	10µM*
OC(c1cc(C(F)(F)F)nc2c(Cl)cc(Cl)cc12)C1CCCCN1 (centres undefined)	0%[57.5 µM]
SMILES	ERK EGF inh
O=C(OCC(=O)N1CCCCC1)c1cc(NS(=O)(=O)c2ccc(Cl)c([N+](=O)[O-])c2)ccc1O	-1%
Nc1ccccc1SSc1ccccc1N	27%[57.5 µM]
O=C(Nc1ccccc1Cl)Nc1ccccc1Cl	-10%[57.5 µM]
O=C(O)c1ccc(N/N=C/c2ccc3c(c2)OCO3)cc1	3%
CN(C)c1ccc(/C=C/C#N)cc1	9%[57.5 µM]
COc1ccccc1N1CCN(/N=C/C=C/c2ccccc2[N+](=O)[O-])CC1	20µM*
Cc1c(Cl)c([N+](=O)[O-])nn1CCCC(=O)Nc1cccc(Cl)c1	-11%
COCCOC(=O)c1sc2nc[nH]c(=O)c2c1C	-10%
O=C(COc1ccccc1[N+](=O)[O-])Nc1ccc(CN2CCOCC2)cc1	3%
COc1ccc(N2CCN(C(=O)c3ccc(NS(=O)(=O)c4cccs4)cc3)CC2)cc1	-1%
CC(C)(C)OC(=O)N/N=C\c1ccc([N+](=O)[O-])s1	10%
COc1ccc(N2CCN(C(=S)NCc3ccc(C)cc3)CC2)cc1	0%
C[C@@H]1OC(OC2CC[C@@]3(C)C(CC[C@@]4(C)C3CC=C3C5CC(C)(C)CC[C@]5(C(=O)OC5OCC(O)[C@@H](O)[C@@H]5OC5O[C@@H](C)[C@H](O[C@H]6OC(CO)C(O)C(O)C6O)C(O)C5O)C(O)C[C@@]34C)C2(C)C)C(O)C(O)[C@H]1OC1OCC(O)C(O)[C@H]1O (some centres undefined)	14µM*
c1cncc(N=c2scc(-c3cccc4ccccc34)n2CCCn2ccnc2)c1	7%
CCN(CC)S(=O)(=O)c1cc(NS(=O)(=O)c2cccc(Cl)c2)ccc1C	-2%
COc1ccccc1NC(=O)CSc1nncn1-c1cccnc1	-7%
CCOc1ccc2c(c1)c(N=Nc1cccc(C(=O)O)c1)c(O)n2C	8%
Cc1[nH]n(-c2ccccc2)c(=O)c1N=O	-8%
COc1ccc(C(C)(C)C)cc1NC(=O)CNc1cccc2ccccc12	-2%
COc1ccc(/C=N/Nc2nc(-c3cccc(S(=O)(=O)N4CCCC4)c3)cs2)cc1OC	-3%
CN=C1C([N+](=O)[O-])=CC=C2C1=NC1(CCCCC1)N2O	15%
O=C(O)c1ccc(COc2ccc3ccccc3c2/C=C2/NC(=O)N(Cc3ccc(F)cc3)C2=O)cc1	35µM*
COc1cc(/C=C2/C(=O)NN(c3cccc(C)c3)C2=O)ccc1OC(=O)c1ccco1	25µM*
O=C(O)c1ccc(/C=N/N2CCN(Cc3cccc4ccccc34)CC2)cc1	0%
Cc1cc(C)c(NC(=S)NCC2CCN(C(C)c3ccccc3)C2)c(C)c1 (centres undefined)	-7%[57.5 µM]
SMILES	ERK EGF inh
O=C1c2cccc3cccc(c23)C(=O)N1CCN1CCN(CC(O)COCc2ccc(Cl)cc2)CC1 (centres undefined)	32µM*
Cn1c(SCC(=O)c2ccc3c(c2)Cc2ccccc2-3)nnc1-c1cccc(N)c1	-4%
CC(=O)NCC(=O)OC(C(=O)c1ccccc1)c1ccc(Cl)cc1 (centres undefined)	3%
Cc1nn(Cc2ccc([N+](=O)[O-])cc2)c(=O)n1-c1ccccc1Cl	3%
O=[N+]([O-])c1ccc(N/N=C2\CC3CC=CC23)c([N+](=O)[O-])c1 (centres undefined)	14µM*
Cn1cc(/C=C2\SC(=O)N(c3ccccc3)C2=O)c2ccccc21	13%
CCOc1ccc(CNC(=O)CCCc2cn(C)c3ccccc23)cc1OC	1%
COc1ccc(-c2[nH]nc3oc(=O)c(CCO)c(C)c23)cc1	16µM*
Cc1noc(C)c1C(=O)OCC(=O)N(C)C1CCS(=O)(=O)C1 (centres undefined)	2%
CC(=O)N[C@H]1[C@@H](O[C@@H](C)C(=O)O)[C@H](O)[C@H](CO)O[C@@H]1O	-10%[25.7 µM]
COc1ncc2nc(-c3ccc(Cl)cc3)c(=O)n(CCc3ccccc3)c2n1	6%
O=C(c1ccncc1)N1CCC2(CC1)CN(c1ccc(-c3ccccc3)cc1)C2	4%
Cc1ccc(N2C(S)=C(C#N)C(=O)NC2c2cccs2)cc1 (centres undefined)	6%
CN(C)Cc1ccccc1-c1ccc2ncnc(NCc3ccccc3)c2c1	16%
CCOC(=O)c1cc(NC(=O)COc2ccc([N+](=O)[O-])cc2)cc(C(=O)OCC)c1	-1%
CCOC(=O)c1csc(NC(=O)c2ccc(N3C(=O)CCC3=O)cc2)n1	-15%
CC(C)C(=O)N1CCN(c2ccc(NC(=O)COc3ccccc3[N+](=O)[O-])cc2)CC1	32µM*
COc1ccc(CNC(=O)Nc2cc(C)ccc2C)cc1	-5%
COc1ccc(-n2c(C)cc(/C=C3/SC(=S)N(C)C3=O)c2C)cc1	-6%
COc1ccccc1Nc1nc(-c2ccc3c(c2)NC(=O)CO3)cs1	-2%
Cc1ccc(SC2=C(Sc3ccc(C)cc3)C(=O)c3ccccc3C2=O)cc1	2%[57.5 µM]
O=C(COC(=O)CCc1nc2ccccc2c(=O)[nH]1)NC1CCS(=O)(=O)C1 (centres undefined)	1%
COc1cc(C(CCN2CCOCC2)c2c(OC)cc(OC)c3c2OC(=O)CC3c2ccc(N(C)C)cc2)cc(OC)c1OC (centres undefined)	-15%[57.5 µM]
Nc1cc(C(=O)O)c(N)c2c1C(=O)c1ccccc1C2=O	28µM*
Cc1ccccc1Cn1c(=O)n(CCCC(=O)NCc2ccco2)c(=O)c2ccccc21	2%
SMILES	ERK EGF inh
COc1ccc(OC)c2c1C(=O)C(Cl)=C(Cl)C2=O	28µM*
COc1ccc(/C=C/C(=O)OCC(=O)NCCC2=CCCCC2)cc1OC	3%
CCOC(=O)CCCNS(=O)(=O)c1c(C)ccc2nsnc12	0%
O=C(O)C1CC=CCC1C(=O)Nc1ccccc1C(=O)N1CCN(c2ccc(F)cc2)CC1 (centres undefined)	12%
O=C(Nc1cccc(NC(=O)c2ccco2)c1)c1ccc([N+](=O)[O-])cc1	-1%[57.5 µM]
CC(C)(C)c1ccc(C(=O)NC(=S)Nc2nc3c(s2)CCCC3)cc1	8%
